According to PubChem BioAssay AID1159580 (chemical genetic matrix, 2015):
Hit rate of the full screen: of about 5,500 compounds, about 2,000 (36%) were called active. Not shown: some 18% with an inconclusive outcome. No stated cut-off is given here; in the data, active means normalized growth mostly below about 0.91 (no sharp cut-off); inconclusive means no clear call, values can overlap the other calls; inactive means mostly above about 0.92. Some of the results follow.

Test: chemical genetic growth profiling, strain panel (AID 1159580);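 further: tested at 20 µM; growth read once vehicle control cultures reached saturation at 30 °C; 1 = growth at the plate median or of vehicle wells; lower values mean less growth of the strain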
Conditions: growth OD

Measured: normalized growth

CCOC([O-])=Nc1c[n+](N2CCOCC2)no1
inactive: S. cerevisiae deletion strains, locus YJR075W, strain HOC1, active compounds read low 1.01 | S. cerevisiae deletion strains, locus YKL009W, strain mrt4, active compounds read low 1.05 | S. cerevisiae deletion strains, locus YKL068W, active compounds read low 0.993 | S. cerevisiae deletion strains, locus YKL085W, strain MDH1 (second series), active compounds read low 1.04 | S. cerevisiae deletion strains, locus YKL085W, strain MDH1, active compounds read low 1.04 | S. cerevisiae deletion strains, locus YKL160W, strain elf1, active compounds read low 0.984 | S. cerevisiae deletion strains, locus YKL190W, strain CNB1, active compounds read low 1.01 | S. cerevisiae deletion strains, locus YKR001C, strain vps1, active compounds read low 0.976 | S. cerevisiae deletion strains, locus YKR026C, strain gcn3, active compounds read low 0.994 | S. cerevisiae deletion strains, locus YKR091W, strain srl3, active compounds read low 0.995 | S. cerevisiae deletion strains, locus YLL001W, strain dnm1, active compounds read low 0.988 | S. cerevisiae deletion strains, locus YLL026W, active compounds read low 0.993 | S. cerevisiae deletion strains, locus YLL041C, strain sdh2, active compounds read low 0.988 | S. cerevisiae deletion strains, locus YLR027C, strain aat2, active compounds read low 0.997 | S. cerevisiae deletion strains, locus YLR039C, strain RIC1, active compounds read low 1.02 | S. cerevisiae deletion strains, locus YLR058C, strain SHM2, active compounds read low 1.01 | S. cerevisiae deletion strains, locus YLR102C, strain apc9, active compounds read low 0.999 | S. cerevisiae deletion strains, locus YLR113W, strain HOG1, active compounds read low 1.01 | S. cerevisiae deletion strains, locus YLR221C, strain rsa3, active compounds read low 0.985 | S. cerevisiae deletion strains, locus YLR258W, strain gsy2, active compounds read low 0.999 | S. cerevisiae deletion strains, locus YLR262C, strain YPT6 (second series), active compounds read low 1.01 | S. cerevisiae deletion strains, locus YLR262C, strain YPT6, active compounds read low 1.05 | S. cerevisiae deletion strains, locus YLR268W, strain sec22, active compounds read low 0.964 | S. cerevisiae deletion strains, locus YLR320W, strain mms22, active compounds read low 0.987 | S. cerevisiae deletion strains, locus YLR330W, strain CHS5, active compounds read low 1.01 | S. cerevisiae deletion strains, locus YLR342W, strain FKS1 (second series), active compounds read low 1.02 | S. cerevisiae deletion strains, locus YLR342W, strain FKS1, active compounds read low 1 | S. cerevisiae deletion strains, locus YLR357W, strain rsc2, active compounds read low 0.984 | S. cerevisiae deletion strains, locus YLR370C, strain arc18, active compounds read low 0.982 | S. cerevisiae deletion strains, locus YLR371W, strain rom2, active compounds read low 0.994 | S. cerevisiae deletion strains, locus YLR384C, strain iki3, active compounds read low 0.994 | S. cerevisiae deletion strains, locus YLR418C, strain cdc73, active compounds read low 0.993 | S. cerevisiae deletion strains, locus YML016C, strain PPZ1, active compounds read low 1.02 | S. cerevisiae deletion strains, locus YML032C, strain rad52, active compounds read low 0.984 | S. cerevisiae deletion strains, locus YML120C, strain ndi1, active compounds read low 0.994 | S. cerevisiae deletion strains, locus YML124C, strain tub3, active compounds read low 1 | S. cerevisiae deletion strains, locus YMR058W, strain fet3, active compounds read low 0.995 | S. cerevisiae deletion strains, locus YMR078C, strain ctf18, active compounds read low 0.996 | S. cerevisiae deletion strains, locus YMR125W, strain sto1, active compounds read low 1.01 | S. cerevisiae deletion strains, locus YMR129W, active compounds read low 0.994 | S. cerevisiae deletion strains, locus YMR205C, strain PFK2, active compounds read low 0.995 | S. cerevisiae deletion strains, locus YMR223W, strain ubp8, active compounds read low 0.998 | S. cerevisiae deletion strains, locus YMR231W, strain pep5, active compounds read low 0.994 | S. cerevisiae deletion strains, locus YMR263W, strain SAP30, active compounds read low 1.02 | S. cerevisiae deletion strains, locus YMR307W, strain GAS1, active compounds read low 1.04 | S. cerevisiae deletion strains, locus YNL067W, strain RPL9B, active compounds read low 1 | S. cerevisiae deletion strains, locus YNL071W, strain lat1, active compounds read low 1 | S. cerevisiae deletion strains, locus YNL128W, strain TEP1, active compounds read low 1.01 | S. cerevisiae deletion strains, locus YNL153C, strain GIM3, active compounds read low 1 | S. cerevisiae deletion strains, locus YNL183C, strain NPR1, active compounds read low 0.999 | S. cerevisiae deletion strains, locus YNL209W, strain ssb2, active compounds read low 0.993 | S. cerevisiae deletion strains, locus YNL233W, strain BNI4, active compounds read low 1.02 | S. cerevisiae deletion strains, locus YNL248C, strain rpa49, active compounds read low 0.992 | S. cerevisiae deletion strains, locus YNL250W, strain rad50, active compounds read low 0.982 | S. cerevisiae deletion strains, locus YNL271C, strain bni1, active compounds read low 0.981 | S. cerevisiae deletion strains, locus YNL298W, strain CLA4, active compounds read low 0.982 | S. cerevisiae deletion strains, locus YNL307C, strain MCK1, active compounds read low 1.01 | S. cerevisiae deletion strains, locus YNL322C, strain KRE1 (second series), active compounds read low 0.99 | S. cerevisiae deletion strains, locus YNL322C, strain KRE1, active compounds read low 1.01 | S. cerevisiae deletion strains, locus YNR049C, strain mso1, active compounds read low 0.988 | S. cerevisiae deletion strains, locus YNR052C, strain pop2, active compounds read low 0.989 | S. cerevisiae deletion strains, locus YOL006C, strain TOP1, active compounds read low 1.03 | S. cerevisiae deletion strains, locus YOL012C, strain htz1 0.747 | S. cerevisiae deletion strains, locus YOL147C, strain pex11, active compounds read low 0.978 | S. cerevisiae deletion strains, locus YOR001W, strain rrp6, active compounds read low 1.01 | S. cerevisiae deletion strains, locus YOR061W, strain CKA2, active compounds read low 1.02 | S. cerevisiae deletion strains, locus YOR069W, strain VPS5, active compounds read low 1.01 | S. cerevisiae deletion strains, locus YOR070C, strain gyp1, active compounds read low 0.994 | S. cerevisiae deletion strains, locus YOR080W, strain dia2, active compounds read low 0.997 | S. cerevisiae deletion strains, locus YOR083W, strain WHI5, active compounds read low 0.988 | S. cerevisiae deletion strains, locus YOR106W, strain vam3, active compounds read low 1.01 | S. cerevisiae deletion strains, locus YOR136W, strain idh2, active compounds read low 0.993 | S. cerevisiae deletion strains, locus YOR144C, strain elg1, active compounds read low 0.991 | S. cerevisiae deletion strains, locus YOR184W, strain ser1, active compounds read low 1 | S. cerevisiae deletion strains, locus YOR231W, strain MKK1, active compounds read low 1.01 | S. cerevisiae deletion strains, locus YOR265W, strain rbl2, active compounds read low 0.991 | S. cerevisiae deletion strains, locus YOR270C, strain vph1, active compounds read low 1.04 | S. cerevisiae deletion strains, locus YOR290C, strain snf2, active compounds read low 0.992 | S. cerevisiae deletion strains, locus YOR316C, strain cot1, active compounds read low 0.998 | S. cerevisiae deletion strains, locus YPL051W, strain arl3, active compounds read low 0.995 | S. cerevisiae deletion strains, locus YPL055C, strain LGE1, active compounds read low 1.04 | S. cerevisiae deletion strains, locus YPL078C, strain atp4, active compounds read low 1 | S. cerevisiae deletion strains, locus YPL106C, strain sse1, active compounds read low 0.963 | S. cerevisiae deletion strains, locus YPL240C, strain hsp82, active compounds read low 0.981 | S. cerevisiae deletion strains, locus YPL241C, strain CIN2, active compounds read low 1.01 | S. cerevisiae deletion strains, locus YPL256C, strain CLN2, active compounds read low 1.04 | S. cerevisiae deletion strains, locus YPR119W, strain clb2, active compounds read low 0.994 | S. cerevisiae deletion strains, locus YPR141C, strain kar3, active compounds read low 0.983 | S. cerevisiae deletion strains, locus YPR163C, strain tif3, active compounds read low 0.984 | S. cerevisiae deletion strains, locus YPR167C, strain met16, active compounds read low 1 | S. cerevisiae deletion strains, strain wtn01, active compounds read low 0.98 | S. cerevisiae strains, strain wild type, active compounds read low 1.02
